Cruzain Triton = cruzain (T. cruzi) inhibition with detergent; Potency, µM, inactives show max response, negative = inhibition, actives largely listed as inhibitors; purified cruzain, Z-FR-AMC fluorescence, 0.01% Triton; P25779; 200,000 tested, 0.43% active;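 note: plate controls were neutral wells for no effect and buffer without enzyme for full effect; nearly all actives have a fitted effect of over 40% in size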
Target sequence (P25779 123-467 limits assumed): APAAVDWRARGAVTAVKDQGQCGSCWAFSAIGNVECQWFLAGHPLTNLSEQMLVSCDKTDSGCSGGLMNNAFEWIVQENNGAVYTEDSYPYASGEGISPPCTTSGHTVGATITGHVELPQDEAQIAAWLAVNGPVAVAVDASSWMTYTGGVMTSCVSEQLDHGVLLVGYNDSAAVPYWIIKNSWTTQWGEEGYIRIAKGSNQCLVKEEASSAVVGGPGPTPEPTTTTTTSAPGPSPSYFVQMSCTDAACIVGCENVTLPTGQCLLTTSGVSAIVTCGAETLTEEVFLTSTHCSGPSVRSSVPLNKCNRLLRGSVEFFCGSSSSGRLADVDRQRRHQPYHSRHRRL
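Read-out: AMC fluorescence (360 nm excitation, 450 nm emission), four reads over 2 min, first-to-third difference used. Conditions: cruzain 1.5 nM, Z-FR-AMC 2 uM, pH 5.5 acetate, 5 mM DTT, 0.01% Triton X-100.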
Cruzain noTriton = inhibitors of Trypanosoma cruzi cruzain without detergent | purified cruzain, Z-FR-AMC fluorescence, no detergent | 200,000 tested, 2.3% active | P25779 | Potency, µM, for the others: max response, negative = inhibition, actives largely listed as inhibitors;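 note: plate controls were enzyme without inhibitor for no effect and buffer without enzyme for full effect; nearly all actives have a fitted effect of over 40% in size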
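Detergent-free condition (0.00005% Triton X-100) in acetate buffer pH 5.5 with DTT. 1.5 nM enzyme and compound were pre-mixed 15 min, then 2 uM Z-FR-AMC substrate added; reaction progress from fluorescence change between first and third reads (60 s).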
* marks the source's active call; other numbers are inactive results; ? = inconclusive. The list is not random: actives were taken first. Their share in the collection is about 2.6%. Calls come from the whole dose curve; as a rule, active = well fitted curve in the direction sought with a large enough effect; inconclusive = small, poorly fitted or top-dose-only effect, or another doubt; inactive = no such curve, though single readings can be large; an effect the other way counts as inactive or inconclusive. Potency is the fitted concentration of half-maximal effect.

SMILES | Cruzain Triton | Cruzain noTriton
O=C(c1cc2ccccc2oc1=O)N1CCN(c2ccc(F)cc2)CC1 | -7% | 1%
CNS(=O)(=O)c1cccc(C(=O)OCC(=O)/C=C2/N(C)c3ccccc3C2(C)C)c1 | -14% | 3%
CC(C)(C)c1ccc(C(=O)N2CC(=O)Nc3ccc(F)cc3C2c2ccc(F)cc2)cc1 (stereo unspecified) | -8% | -1%
Cc1ccc(NC(=O)CCCN2C(=O)/C(=C/C=C/c3ccccc3)SC2=S)cc1 | -7% | 32µM*
CCCN(Cc1cccs1)C(=O)Nc1ccc(Br)c(C)c1 | -4% | -2%
O=C(Cc1ccc(Cl)cc1)NCCc1csc2nc(-c3ccccc3F)nn12 | -3% | 4%
CCOC(=O)c1c(-c2ccccc2)oc2ccc(NS(=O)(=O)c3ccc(C)cc3C)cc12 | -1% | 16µM*
Cc1ccc(-n2nnnc2SCC(=O)c2cc(C)n(CC3CCCO3)c2C)cc1 (stereo unspecified) | -1% | 12%
CC1=C(C(=O)Nc2ccc(Cl)cc2)C(c2ccccc2C)n2ncc(C(=O)Nc3ccc(C)cc3)c2N1 (stereo unspecified) | -4% | 32µM*
Cc1snc2sc(C(=O)c3ccc(Br)cc3)c(N)c12 | 20µM* | 16µM*
Clc1ccc(NCc2nc3ccccc3n2CCOc2ccccc2)cc1 | -7% | -7%
O=C(c1ccc(F)cc1)c1ccc(N2CCCC2)cc1 | -7% | 2%
COc1cccc(Cn2c(CNS(=O)(=O)c3ccc4c(c3)CCCC4)nc3cccnc32)c1 | -5% | -22%
O=C(Nc1ccc(NC(=O)C23CC4CC(CC(C4)C2)C3)cc1)c1cc(F)c(F)cc1Cl | 6% | 25µM*
N#Cc1cccc(NC(=O)CSc2ccccc2)c1 | 3% | -16%
CCOC(=O)C1=C(N)n2c(s/c(=C/c3ccco3)c2=O)=C(C(=O)OC)C1c1ccco1 (stereo unspecified) | -2% | 13µM*
COc1cccc(C(=O)Nc2nc3ccc(S(=O)(=O)N4CCCC4)cc3s2)c1 | -9% | -6%
CCn1cnc2scc(-c3ccccc3)c2c1=O | 4% | -11%
Cc1ccc(OCC(=O)Nc2ccc3nc(SCC(=O)N(C)c4ccccc4)sc3c2)cc1 | -3% | ?
CC(=O)Nc1ccc(C)cc1-c1nc2ccccc2n(CC(=O)c2ccc(C)c(C)c2)c1=O | -4% | -16%
COCCn1c(CCC(=O)Nc2ccc(OC)c(OC)c2)nc2cccnc21 | 0% | -18%
O=[N+]([O-])c1cc(/C=N/N2CCN(C3c4ccccc4-c4ccccc43)CC2)ccc1Cl | 4% | 13µM*
COc1ccccc1NC(=O)Cn1c(=O)n(Cc2ccccc2)c(=O)c2c1c1cc(C)ccc1n2C | -1% | 2%
Cn1cc(/C=C2/SC(=O)N(c3ccccc3)C2=O)c2ccccc21 | 1% | ?
O=C(NC1CCCc2ccccc21)c1cccc(S(=O)(=O)N2CCN(c3ccccc3)CC2)c1 (stereo unspecified) | -2% | ?
SMILES | Cruzain Triton | Cruzain noTriton
Cc1ccc(-c2nnn(CC(=O)N(c3cccc(F)c3)C(C(=O)NC3CCCC3)c3ccco3)n2)o1 (stereo unspecified) | 2% | 6.3µM*
Cc1c(C(=O)Nc2ccc(F)cc2)oc2ccc(S(=O)(=O)N3CCCCCC3)cc12 | 0% | 32µM*
COc1ccccc1-n1c(SCC(=O)Nc2nnc(C)s2)nc2c(c1=O)SCC2 | 22µM* | -5%
Cc1cc(C(=O)CSc2nnc(-c3cccc(F)c3)n2N)c(C)n1Cc1ccc2c(c1)OCO2 | 0% | 20µM*
COc1ccc(NC(=O)COC(=O)c2ccc(OCc3ccc(Cl)cc3Cl)c(OC)c2)c(OC)c1 | -2% | ?
c1ccc2c(c1)[nH]c1c(NCC3CCCO3)ncnc12 (stereo unspecified) | -30% | 25µM*
Cc1ccc2c(c1)CCCN2C(=O)c1ccc2c(c1)OCO2 | -3% | 6%
O=C(NCCc1ccc(F)cc1)C(=O)NCC(c1ccc2c(c1)OCO2)N1CCOCC1 (stereo unspecified) | 0% | -9%
Cc1cc(C)cc(OC(=O)c2snnc2C)c1 | -7% | -12%
CSc1cc(-c2ccccc2)n(Cc2ccc(Cl)cc2Cl)c(=O)c1C#N | 5% | 25µM*
COc1ccc(CCNc2nc3cc(OC)c(OC)cc3c3nc(-c4cccnc4)nn23)cc1OC | 0% | 1%
COc1ccccc1N1CCN(c2nc(-c3ccc(C)cc3)nc3ccccc23)CC1 | 1% | 11%
Nc1ccc(Sc2cc(Cl)nc(N)n2)cc1 | 6% | 13µM*
CC1=CC(=O)C=C(C)C1=NOC(=O)/C=C\c1ccccc1 | -4% | -1%
Cc1c(C(=O)NCCc2ccc(Cl)cc2)cccc1-n1cnc2cccnc21 | -4% | 0%
Cc1ccc(C(=O)N2CCc3cc(CNC(=O)CSc4ccccc4)ccc32)cc1 | -3% | -13%
COc1ccc(C)cc1S(=O)(=O)Nc1ccc(F)cc1 | -2% | -3%
Cc1cc(-c2csc(NC(=O)c3ccc(C#N)cc3)n2)c(C)n1Cc1ccccc1 | -1% | 10µM*
O=C(Cc1ccccc1)NCC(=O)OCC(=O)c1ccc(Cl)c([N+](=O)[O-])c1 | ? | 16µM*
Cc1onc(-c2ccccc2)c1C(=O)NC(=S)Nc1sc2c(c1C#N)CCCC2 | -8% | 13µM*
CC/C=C\C/C=C\C/C=C\C/C=C\C/C=C\C/C=C\CCC(=O)O[C@H](COCCCCCCCCCCCCCCCC)COP(=O)([O-])OCC[N+](C)(C)C | 2% | ?
CCCSc1nc2c([nH]c3ccccc32)c(=O)n1C | 0% | -4%
COc1ccccc1Nc1nc(-c2sc(NC(=O)c3ccccc3)nc2C)cs1 | 3% | ?
CCn1cc(S(=O)(=O)CC(=O)Nc2ccc(C)cc2)c2ccccc21 | -3% | -8%
Cc1sc2nc(CN3CCCCC3)nc(Cl)c2c1C | -5% | 1%
SMILES | Cruzain Triton | Cruzain noTriton
COc1ccc(CC(=O)Nc2sc3c(c2C(=O)Nc2c(C)cccc2C)CCCCC3)cc1 | -1% | 0%
O=C(N/N=C/c1cc(Br)ccc1O)c1ccccc1Cl | -9% | -1%
CCOc1ccc2nc(N3CCCC(C(=O)Nc4ccc(Br)c(C)c4)C3)sc2c1 (stereo unspecified) | -1% | -9%
CCOc1ccc(NC(=O)CSc2nnc(CC)c(CC)n2)cc1 | -2% | -3%
CN1/C(=C\C(=O)Nc2ccc(Cl)cc2)C(C)(C)c2ccccc21 | -9% | -2%
N#Cc1nc(Cc2cccc3ccccc23)oc1N1CCN(c2ccccc2)CC1 | 1% | 7.9µM*
CCOC(=O)N1CCc2c(sc(NCc3ccc(N(C)C)cc3)c2C(=O)Nc2ccccc2OCC)C1 | -5% | 5%
O=C(NNc1nc(-c2ccccc2)cs1)c1ccccc1 | -1% | ?
COc1ccc(Cl)c2sc(NC(=O)c3ccc(S(=O)(=O)N4CCOCC4)cc3)nc12 | 0% | 11%
COc1cc(-c2cc(OC)c3c(C)oc(C)c3c(=O)c2)ccc1OC(=O)c1ccccc1C | -21% | 28%
O=C(N/N=C\c1ccc(OC(=O)c2cccs2)cc1)c1ccc(Cl)cc1 | -21% | 10µM*
Cc1ccc(C(=O)c2no[n+]([O-])c2C(=O)c2ccc(C)cc2)cc1 | ? | 25µM*
O=C(CSc1oc(-c2ccco2)nc1S(=O)(=O)c1ccc(Cl)cc1)c1ccc(Cl)cc1 | -6% | 25µM*
CCOC(=O)c1nn(-c2ccc(OC)cc2)c(=O)c2c(N)scc12 | -14% | 6%
Cc1ccc(Nc2sc(C(=O)c3ccccc3)c(N)c2S(=O)(=O)c2ccccc2)cc1Cl | -5% | 4µM*

Compound activity from PubChem BioAssay.
